Results on 40 compounds are retold here after PubChem BioAssay (NCATS).

Inconclusive results are not listed. Calls of active or inactive are those of the source. The call rests on the fitted dose curve; in most records, active means well fitted cell-killing curve with a large enough effect; inconclusive means small, poorly fitted or top-dose-only effect, or effect the other way; inactive means no such curve, though single readings can be large or run the other way. Non-standard residues stand in square brackets, D forms with d. Residues, ends and D or L forms follow the SMILES beside them. *: point of attachment. Sta = CC(C)C[C@H](N)[C@@H](O)CC(=O)O; Isovaleryl = CC(C)CC(=O)*
Potency means the concentration at half of the fitted maximal effect.

The assay can be described thus: Quantitative High-Throughput drug screen in 47 multiple myeloma cell lines against the NCATS MIPE library collection: KMS20_JCRB cell viability assay (AID 1918973). Further: nearly all actives have a fitted effect of over 45% in size. Conditions: CellTiter-Glo ATP, 48 h; series mostly up to 45.8 µM; viability (% of DMSO): at the top concentration. An excerpt: PI: Beverly A. Mock Ph.D.
Laboratory of Cancer Biology and Genetics,
Center for Cancer Research, National Cancer Institute,
National Institute of Health, Bethesda, Maryland
Drug resistance and disease progression are common in multiple myeloma (MM) patients, underscoring the need for new therapeutic combinations. […] We hypothesized that effective combinations would reduce MYC expression and enhance p16 activity. […] These preclinical data identify potentially useful drug combinations for evaluation in drug-resistant MM and reveal potential mechanisms of combined drug sensitivity.
Described herein is the primary MIPE qHTS used to cherrypick compounds. Validated compounds were then further tested for potential synergistic activiy.
[1] Peat TJ, Gaikwad SM, Dubois W, Gyabaah-Kessie N, Zhang S, Gorjifard S, Phyo Z, Andres M, Hughitt VK, Simpson RM, Miller MA, Girvin AT, Taylor A, Williams D, D'Antonio N, Zhang Y, Rajagopalan A, Flietner E, Wilson K, Zhang X, Shinn P, Klumpp-Thomas C, McKnight C, Itkin Z, Chen L, Kazandijian D, Zhang J, Michalowski AM, Simmons JK, Keats J, Thomas CJ, Mock BA. Drug combinations identified by high-throughput screening promote cell cycle transition and upregulate Smad pathways in myeloma. Cancer Lett. 2023 Aug 1;568:216284. doi: 10.1016/j.canlet.2023.216284. Epub 2023 Jun 24. PMID: 37356470; PMCID: PMC10408729.
SEQUENCE No. (e.g., 1, 2, 3, etc.); […] (e.g., Cells, Incubation, Reagent, etc.); VALUE and DESCRIPTION.
1; Cells; 5 uL; white, solid bottom 1536-well Greiner assay plate.
2; Compounds; 23 nL; Kalypsis pin tool (Wako USA) equipped with a 1536-well pin head to transfer to the assay plates.
3; Incubation; 48 hours; 37C incubation.
4; Reagent;5uL; CellTiter Glo (Promega).
5; Detector; 425V; Luminescence; Viewlux PerkinElmer.
NOTES (numbers refer to Sequence numbers above)
1. The cell-based screening methods employed in this study were like those previously published. Briefly, the corresponding myeloma cell lines were screened in 1,536-well plates with 500 cells, 5-uL per well for inhibition of cell viability (assessed by measuring ATP levels with CellTiterGlo).
2. NCATS MIPE 4.0 library of approved and investigational drugs were added using the Kalypsis pin tool. Wells treated with DMSO only for 100% viability and media only wells for 0% viability were used as controls.
3. The assay plates were covered and incubated for 48 hours in a 37C, 5% CO2 incubator with controlled humidity.
4. After 48 hours, CellTilter-GloTM luminescent substrate mix (Promega) reagent was added to the assay plate and plates we incubated for 5 min at room temperature.
5. Signal was measured as median relative luminescence units on a ViewLux (PerkinElmer) multiplate reader.
[1] Heske CM, Davis MI, Baumgart JT, Wilson K, Gormally MV, Chen L, Zhang X, Ceribelli M, Duveau DY, Guha R, Ferrer M, Arnaldez FI, Ji J, Tran HL, Zhang Y, Mendoza A, Helman LJ, Thomas CJ. Matrix Screen Identifies Synergistic Combination of PARP Inhibitors and Nicotinamide Phosphoribosyltransferase (NAMPT) Inhibitors in Ewing Sarcoma. Clin Cancer Res. 2017 Dec 1;23(23):7301-7311. doi: 10.1158/1078-0432.CCR-17-1121. Epub 2017 Sep 12. PMID: 28899971; PMCID: PMC6636827.
For the compound `CN(C)c1ccc2nc3ccc(=[N+](C)C)cc-3sc2c1`, the Potency is 2.64 µM (active).
The same measure, in the same setting: next, `Cc1ccc(S(=O)(=O)NC(=O)NN2CC3CCCC3C2)cc1` (stereo not given): 10.5 µM (active).
As for `CN(C)[C@@H](CCOc1cccc2ccccc12)c1ccccc1`, the Potency was 14.8 µM (active).
The same measure, in the same setting: next, `Cc1nc(Nc2ncc(C(=O)Nc3c(C)cccc3Cl)s2)cc(N2CCN(CCO)CC2)n1`: 0.332 µM (active).
Consider `CCN(CC)CCOc1ccc(Cc2ccccc2)cc1`, for which the “viability (% of DMSO)” value is 104% (inactive).
Same read-out and setting: then `c1ccc2[nH]c(-c3cscn3)nc2c1`, with 118% (inactive).
Turning to `COc1cc2c(N3CCN(C(=O)Nc4ccc(OC(C)C)cc4)CC3)ncnc2cc1OCCCN1CCCCC1`, the Potency was 5.26 µM (active).
The same measure, in the same setting: next, `CC(C)C[C@H](NC(=O)[C@H](Cc1ccccc1)NC(=O)c1cnccn1)B(O)O`: 0.0148 µM (active); `O=C(NOCC1CC1)c1ccc(F)c(F)c1Nc1ccc(I)cc1Cl`: 0.59 µM (active).
For `CCOC(=O)C1=C[C@@H](OC(CC)CC)[C@H](NC(C)=O)[C@@H](N)C1`, the “viability (% of DMSO)” value was 144% (inactive).
Still for that read-out and setting: then `C[C@@H](N)C1CCC(C(=O)Nc2ccncc2)CC1` (stereo not given in full), with 102% (inactive).
For the compound `CC(=O)N1CCN(c2ccc(OC[C@H]3CO[C@](Cn4ccnc4)(c4ccc(Cl)cc4Cl)O3)cc2)CC1`, the Potency is 7.43 µM (active).
Regarding `Cc1cc(O)c2c(c1)C(=O)c1cc(O)cc(O)c1C2=O`, the “viability (% of DMSO)” value was 128% (inactive).
Same read-out and setting: next, `CC1=C(C)C(=O)C(C(CCCCCC(=O)O)c2ccccc2)=C(C)C1=O` (stereo not given): 68% (inactive).
With `O=Nc1c(-c2c(O)[nH]c3cc(Br)ccc23)[nH]c2ccccc12`, the Potency was 5.9 µM (active).
On the same count and under the same terms, next, `Nc1ncn([C@H]2C[C@H](O)[C@@H](CO)O2)c(=O)n1`: 0.132 µM (active); `CN(C)C(=O)[C@H](O)[C@H](Cc1ccccc1)NC(=O)c1cc2cc(Cl)ccc2[nH]1`: 7.43 µM (active).
Take `COc1cc2c(cc1OC)C1CC(=O)C(CC(C)C)CN1CC2` (stereo not given): the “viability (% of DMSO)” value is 82.3% (inactive).
Same read-out and setting: then `O=P(O)(O)C(O)(Cn1ccnc1)P(=O)(O)O`, with 86.6% [at 23.2 µM] (inactive).
`Cc1cc(C2CCCCC2)n(O)c(=O)c1`: the Potency was 11.8 µM (active).
Still for that read-out and setting: then `Cc1cc(Cl)ccc1OCCCC(=O)NO`, with 4.18 µM (active).
`CCCCC(CC)COC(=O)C(C#N)=C(c1ccccc1)c1ccccc1` (stereo not given): the “viability (% of DMSO)” value is 106% (inactive).
On the same count and under the same terms, next, `N=C(N=C(N)N)N1CCOCC1`: 115% (inactive); `CCc1nc(N)nc(N)c1-c1ccc(Cl)cc1`: 79.7% (inactive).
Still for that read-out and setting: next, `Cc1cc(=O)oc2cc(O)ccc12`: 99.8% (inactive); `CC(=O)O[C@H]1C(=O)[C@@]2(C)C([C@H](OC(=O)c3ccccc3)[C@]3(O)C[C@H](OC(=O)[C@H](O)[C@@H](NC(=O)c4ccccc4)c4ccccc4)C(C)=C1C3(C)C)[C@]1(OC(C)=O)CO[C@@H]1C[C@@H]2O` (stereo not given in full): 52.9% (inactive).
Take `Cc1cccc(CN2CCN(C(c3ccccc3)c3ccc(Cl)cc3)CC2)c1` (stereo not given): the Potency was 6.62 µM (active).
Turning to `O=c1oc2cc(O)ccc2s1`, the “viability (% of DMSO)” value is 82% (inactive).
Still for that read-out and setting: next, `O=C(O)c1cccc(-c2noc(-c3ccccc3F)n2)c1`: 121% (inactive).
On to `COc1ccccc1N1CCN(CCN(C(=O)C2CCCCC2)c2ccccn2)CC1`, for which the Potency was 5.26 µM (active).
As to `CCN(CC)C(=S)SSC(=S)N(CC)CC`, the Potency was 0.001 µM (active).
Regarding `CCOC(=O)c1c(C)n(C)c2ccc(O)cc12`, the “viability (% of DMSO)” value is 101% (inactive).
The same measure, in the same setting: next, `Clc1ccc2c(N3CCN(CCCN4CCN(c5ccnc6cc(Cl)ccc56)CC4)CC3)ccnc2c1`: 106% [at 23.2 µM] (inactive).
With `CCOc1cc(CC(=O)N[C@@H](CC(C)C)c2ccccc2N2CCCCC2)ccc1C(=O)O`, the Potency was 0.59 µM (active).
As for `CCN(CC)CCOc1ccc(Nc2ncc3cc(-c4c(Cl)cccc4Cl)c(=O)n(C)c3n2)cc1`, the Potency was 0.001 µM (active).
For `O=c1ccc2ccc(O)c(O)c2o1`, the Potency was 16.6 µM (active).
Regarding `CC(C)CC(=O)N[C@H](C(=O)N[C@H](C(=O)N[C@@H](CC(C)C)[C@@H](O)CC(=O)N[C@@H](C)C(=O)N[C@@H](CC(C)C)[C@@H](O)CC(=O)O)C(C)C)C(C)C` (Isovaleryl-VV[Sta]A[Sta]-OH), the “viability (% of DMSO)” value was 82.7% (inactive).
`Oc1ccc2ccccc2c1SSc1c(O)ccc2ccccc12`: the Potency is 9.35 µM (active).
With `CS(=O)(=O)OCCCCOS(C)(=O)=O`, the “viability (% of DMSO)” value is 115% (inactive).
Regarding `CC1(C)C(=O)N(CCN2CCC(C(=O)c3ccc(F)cc3)CC2)c2ccccc21`, the Potency is 4.18 µM (active).
